In the supplement of paper PMC6555819:

How the values were obtained:
Experiment in all cases: PBM binding z-score (relative to random genomic background probes); higher = stronger binding; sequences stand for … in GC…GCGATTGACAGCGTAGAATGAAGG
[1] = system: PPARg:RXRa DBDmut IVT, anti-RXR (DBD mutation: RXRa K156A/R161A, NR concentration 270 nM, RXRa partner concentration 90 nM)
Procedure, shortened: (§1)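 For binding z-scores, the reference was random background probes on custom Agilent 4×180K protein-binding microarrays. These arrays were incubated 1 h with ligand-free nuclear receptor dimers in PBS pH 7.4, 2% milk, 0.02% Triton X-100, 1 mM DTT, 0.2 mg/mL BSA and 0.4 mg/ml salmon testes DNA. Fluorescence was scanned after antibody detection of each partner (one per run) and regression-normalized.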

[2] = system: PPARg:RXRa IVT, anti-PPARg (NR concentration 270 nM, RXRa partner concentration 90 nM)
Procedure, shortened: as §1

[3] = system: PPARg DBDmut:RXRa IVT, anti-PPARg (DBD mutation: PPARg1 K132A/R137A, NR concentration 270 nM, RXRa partner concentration 90 nM)
Procedure, shortened: as §1

[4] = system: PPARg DBDmut IVT, anti-PPARg (DBD mutation: PPARg1 K132A/R137A, NR concentration 270 nM)
Procedure, shortened: as §1

[5] = system: PPARg homodimer (NR concentration 180 nM)
Procedure, shortened: as §1

[6] = system: PXR:RXRa (NR concentration 270 nM, RXRa partner concentration 90 nM)
Procedure, shortened: as §1

[7] = system: PXR homodimer (NR concentration 270 nM)
Procedure, shortened: as §1

[8] = system: RARa:RXR (NR concentration 270 nM, RXRa partner concentration 90 nM)
Procedure, shortened: as §1

[9] = system: RARa homodimer (NR concentration 270 nM)
Procedure, shortened: as §1

[10] = system: RARb:RXRa (NR concentration 270 nM, RXRa partner concentration 90 nM)
Procedure, shortened: as §1

Sequence	PBM binding z-score [1]	PBM binding z-score [2]	PBM binding z-score [3]	PBM binding z-score [4]	PBM binding z-score [5]	PBM binding z-score [6]	PBM binding z-score [7]	PBM binding z-score [8]	PBM binding z-score [9]	PBM binding z-score [10]
GGAACGAGGGCATTCGCGTTGATAGCATGGCGAT	2.08	1.86	-0.525	-0.616	-0.126	0.744	-0.0684	0.449	-0.431	1.71
GCTTGTAGATCTAGGTTAAGAAAGACTAAGCTAA	3.21	3.27	0.608	0.399	-1.08	-0.4	-0.246	0.0619	-0.0444	0.0938
CCTTACGGGTCACGAAGTTATAGCACGACGAGCG	3.76	4.76	0.631	-0.0727	1.89	3.31	-0.0842	3.86	0.765	4.51
AGTCAAAGTTCACTAGGTAACGTTAGATTCAGCT	2.64	4.82	1.46	1.15	2.91	3.95	2.61	3.1	0.915	4.65
AGAGTGAGGTTATACGTAGATCAGGGAAGAAAGT	0.49	0.769	1.06	0.722	1.66	1.39	1.28	1.65	1.14	1.78
CCAGACAGGTGAAAGGTAATTCAGTCTGGTACGC	2.07	2.63	-0.0152	-0.567	1.43	0.676	-0.138	1.49	0.566	0.958
ACAGACAGGTGAGTGAAGGTAACGCAGCTGGACG	0.361	1.04	-1.24	-0.822	-0.463	-0.245	-0.327	0.359	-0.195	0.702
AGAACGAGAGCAATGAGTTGATAGCACGGGTGGC	0.0253	-0.231	-0.979	-0.694	-1.02	-0.378	-0.202	-0.818	-0.732	-0.525
ATCTCCAGGTAAGACTCAGTTCAGTGAAGAACGC	0.285	0.513	0.311	1.43	1.51	1.38	1.36	0.454	0.892	0.446
ACTATTAGTTGATTTAGGGCAACCGATACGACGC	1.57	2.39	2.12	1.32	1.41	0.00966	0.993	0.345	1.47	0.582
GGAACGAGGGCATTCGAGTTGTTAGCATGGCGAT	3.22	1.99	-0.193	-0.86	-0.473	1.99	0.576	0.173	-0.666	1.81
CTCGAAAGGTCGGTTGAGATGAGTATACGGATAA	-0.21	0.247	0.456	0.37	0.803	1.01	0.26	1.37	0.533	2.86
CGTCCAAGGTCAGCAGGTCAGTTAAAGCGACGTG	3.4	3.71	-0.851	-0.676	3.29	3.76	0.476	4.7	1.05	5.53
ACAGAGAGGTGAGTGAAGGTAACTCAGCTGGACG	1.71	1.65	0.674	-0.716	0.508	0.337	0.0847	0.565	0.175	1.48
CCTCAGAGGACAACAGGAGGTCAGAGCTGCCAGA	0.559	0.422	-0.428	-1.85	1.69	2.04	0.295	2.24	0.569	3.46
TCTCGGAGGACACGGAGGTCAGAGCTTTCCAGAG	1.26	1.06	-0.769	-1.39	1	2.45	2.46	2.29	-0.596	3.25
GTACCAAGGTGAATAGGTCGTTCATGAGTAGGCG	1.96	2.71	0.421	-1.06	0.765	0.908	-0.0414	1.62	-0.236	2.12
CCGAGTAGGTTATGGGGCATTCACGCAACGGTGA	3.46	3.48	0.0074	-0.799	1.81	-0.0726	-0.244	0.125	0.665	1.06
CCGCCTGGGGCATAAGGTTACCATAAGCCAGCCC	-0.446	-0.147	-2.09	-2.48	0.35	0.37	-0.511	1.52	-0.89	1.68
TCATATAGGTAAACACGTGAAAGTCCGTAAGTTA	4.07	2.96	0.9	1.04	0.24	0.722	0.241	0.769	1.1	0.364
ATCTCTAGGAAAGACTCAGTTCAGTGAAGAACGC	-0.0594	-0.318	0.245	0.852	0.978	0.737	1.37	0.199	0.964	0.144
TGCATGAGGTTAAAGATCAGGGAACGTGGCGTCG	0.0827	1.55	0.0491	0.396	1.07	2.23	0.0644	2.93	0.611	2.23
ACTAGCAGGCCAAGTTTGTGTCACTCAAACAAAG	0.66	0.636	-0.284	-0.278	-0.972	-0.323	-0.685	-0.217	-0.826	0.471
ACTATTAGTTGTCTTAGGGCAACCGATACGACGC	0.0563	0.447	1.35	1.18	0.545	-0.171	0.0491	-0.0308	0.604	0.618
GTACCAAGGTGAATAGCTCGTTGATGAGTAGGCG	1.55	1.7	-0.0388	-0.301	-0.135	-0.403	-0.283	-0.0864	-0.272	0.887
